Results reported in PubChem BioAssay (NCI).
Values joined by “and” are separate entries in the source; they are usually repeats but may differ in a detail not shown here. Equal values may be shown once. The panel holds about 83,000 compounds, 20% with a hit somewhere; the sample as a whole holds those more often.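 In brief: 96-well plates, 48 h treatment, single concentration, percent growth endpoint.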 Some structures have more than one record in an assay (separate samples or runs), and their calls can disagree. Active and inactive are the calls of the source. The calls were made as follows: active = growth percent below 10; inactive = the rest.

What follows are compounds tested on HL-60(TB) leukemia (assay: NCI-60 one-dose screen, 48 h (100 = growth as untreated, 0 = no growth, -100 = all killed)). Settings: 10 µM unless noted.
With `CCc1ccccc1-n1c(N)c(C#N)c(-c2ccc(N(C)C)cc2)c(C#N)c1=O` the growth was 96.4% (inactive). For `C#CC[C@@H]1C[C@]2(C)[C@H]3CC[C@@H]4[C@H]5C(C(=C)C)CC[C@]5(C(=O)NCCCN5CCN(CCCN)CC5)CC[C@@]4(C)[C@]3(C)CC[C@H]2C(C)(C)[C@H]1OC(C)=O` (some centres undefined), the growth was -51.6% (active). With `Cc1ccc(S(=O)c2ccc([N+](=O)[O-])c3nonc23)cc1` (centres undefined) the growth was 33.2% (inactive). With `Cc1[nH]c(=O)[nH]c(=O)c1Br` the growth was 129% (inactive). `C=C1C(=O)O[C@H]2[C@H]1CC/C(COC(=O)NCc1ccc(OC)cc1)=C\CC[C@@]1(C)O[C@@H]21` was tested, and the growth was 11.1% (inactive). `O=C1N/C(=N/O)S/C1=C/c1cn(-c2ccccc2)nc1-c1ccccc1` was tested, and the growth was 117% (inactive). `CCN(CC)CCc1nc(-c2ccccc2)no1` was tested, and the growth was 104% (inactive). In the case of `CN(C)CCOC1(Cc2ccc(Cl)cc2Cl)CCC(C(C)(C)C)CC1` (centres undefined), the growth is reported as 43.9% (inactive) and 9.21% (active). `Cn1cnc2c(N3CCN(C(=O)OCc4ccc5c(Cl)cc(Cl)c(O)c5n4)CC3)nc(Cl)nc21` was tested, and the growth was 66% (inactive). In the case of `Cc1ccncc1NC=O`, the growth is reported as 105% (inactive). For `COc1c(NC=O)c2c(c([N+](=O)[O-])c1OC)C(=O)OC2`, the growth was 98% (inactive) and 90.7% (inactive). In the case of `CCOC(=O)c1cc(-c2cccnc2)nc2c(Cl)cc(Cl)cc12`, the growth is reported as 108% (inactive). For `C=C1CCC[C@]2(C)CCC[C@H](C)[C@@H](OC(C)=O)[C@@H]3OC(=O)C(=C)[C@@H]3C[C@H]1O2`, the growth was 41.8% (inactive). With `Cc1[c-]onc1C.Cc1[c-]onc1C.[Ag].[Ag].[NH-]S(=O)(=O)c1ccc(N=Nc2cc(N=Nc3ccc(S([NH-])(=O)=O)cc3)c3c(NC(=O)C(Cl)Cl)cccc3c2OC(=O)C(Cl)Cl)cc1` the growth was 38.1% (inactive). In the case of `Cc1cc2c(c(=O)o1)C(c1ccc(OC(=O)N3CCOCC3)cc1)C(C#N)=C(N)O2` (centres undefined), the growth is reported as 104% (inactive). In the case of `O=c1nc2c(-c3nc4ccccc4s3)n[nH]n2c2sc3c(c12)CCCC3`, the growth is reported as 99.4% (inactive). For `COc1cc(-c2nc(SCCC(C)C)nc(Nc3ccccc3Cl)c2C#N)cc(OC)c1OC`, the growth was 101% (inactive). `Cc1cc(N=Nc2ccc(-c3ccc(N=Nc4ccc(O)c(C(=O)O)c4)cc3)cc2)c(N)c(N=Nc2ccc(C(=O)O)cc2)c1N` was tested, and the growth was 81% (inactive). For `COc1ccc(/C=C/C(=O)Nc2cccnc2Nc2ccc(F)cc2)cc1`, the growth was 84.3% (inactive). `CC(C)(C)NC(=O)C(OC(=O)C1CCc2cc(F)ccc2O1)c1ccccc1Cl` (centres undefined) was tested, and the growth was 103% (inactive). For `C=C1C(=O)O[C@H]2[C@H]1CC/C(COC(=O)CCC(=O)NCCOCCOCC(=O)Nc1ccc(OC)c(C(N)=O)c1O)=C\CC[C@@]1(C)O[C@@H]21`, the growth was 65.3% (inactive). In the case of `O=C1OCC2=C1C(c1cccc(Cl)c1)c1cc3c(cc1N2CCO)OCCO3` (centres undefined), the growth is reported as -20% (active). For `Cc1ccc2c3c(c(=O)[nH]c2c1)C1(C(C#N)=C(N)O3)c2cc(Br)ccc2-c2ccc(Br)cc21`, the growth was 83.7% (inactive). With `CNS(=O)(=O)Oc1ccc(-c2ccc3occc3c2)cc1` the growth was 100% (inactive).
